± gives the standard deviation.
Tests used:
Settings in all cases: modulator concentration 10 µM
[1] = system: RAW-Dual (murine macrophage reporter line); assay: NF-kB reporter (SEAP) activity fold change vs agonist alone; higher = enhanced NF-kB activity
How it was run: (§1)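 RAW-Dual murine macrophage reporter cells were plated at 50 000 per well in 384-well plates, pin-transferred compound to 10 μM final, and pre-incubated for 1 hour at 37 °C before a PRR agonist was added and the cells incubated overnight. NF-κB activity was read from supernatant SEAP with QUANTI-Blue at 620 nm absorbance, and IRF activity from Lucia luciferase with QUANTI-Luc by luminescence. Each signal was expressed as fold change by dividing by the mean agonist-only control on the same plate. Two replicate plates were averaged, with errors obtained by propagation.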

[2] = system: RAW-Dual (murine macrophage reporter line); assay: IRF reporter (Lucia luciferase) activity fold change vs agonist alone; higher = enhanced IRF activity
How it was run: as §1

[3] = system: RAW-Dual (murine macrophage reporter line); assay: viability score (confluency relative to resting cells, overnight) (fraction); higher = more viable, active = viable (0.7 or more)
How it was run: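 RAW-Dual macrophages in 384-well plates were exposed overnight to compound at 10 μM final. Confluency was imaged with IncuCyte, and two confluency masks were generated with IncuCyte software over all imaged wells. The viability score is confluency expressed relative to resting cells. Compounds were called viable if both masks exceeded 70% of resting cells.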

[4] = agonist: CpG ODN 1826 0.5 ug/mL

Compound	NF-kB reporter [1, 4]	NF-kB reporter ([1]; agonist: LPS 0.1 ug/mL)	NF-kB reporter ([1]; agonist: MPLA […])	IRF reporter ([2]; agonist: 3'3'-cGAMP 10 ug/mL)	IRF reporter ([2]; agonist: LPS 0.1 ug/mL)	IRF reporter ([2]; agonist: MPLA […])	viability score [3]
COC(=O)/C=C/C(=O)OC	1.2 ± 0.17	1.06 ± 0.17	1.01 ± 0.064	0.61 ± 0.019	1.19 ± 0.28	1.09 ± 0.12	1 (active)
NCCCCC(NC(CCc1ccccc1)C(=O)O)C(=O)N1CCCC1C(=O)O (stereo unspecified)	1.33 ± 0.32	0.955 ± 0.083	1.03 ± 0.088	0.947 ± 0.032	1.09 ± 0.13	1.02 ± 0.13	0.998 (active)
C=C1CCC(OC(C)=O)C(C)=CCC2C1CC2(C)C (stereo unspecified)	0.932 ± 0.086	0.776 ± 0.1	0.752 ± 0.071	0.671 ± 0.038	0.928 ± 0.17	0.779 ± 0.24	1.03 (active)
COc1cccc(C=NNc2nnc(C)c(=O)[nH]2)c1OC	0.888 ± 0.27	1.08 ± 0.094	0.993 ± 0.12	0.952 ± 0.038	1.09 ± 0.22	1.15 ± 0.29	1.01 (active)
CCN(CC)CC#CCOC(=O)C(O)(c1ccccc1)C1CCCCC1.Cl (stereo unspecified)	0.873 ± 0.057	1.01 ± 0.11	1.05 ± 0.084	0.998 ± 0.047	1.12 ± 0.2	1.19 ± 0.29	1.02 (active)
COCCn1c(C)cc(C(=O)CSc2ncnc3sc4c(c23)CCC4)c1C	0.991 ± 0.067	1.11 ± 0.12	1.02 ± 0.079	1.04 ± 0.036	1.43 ± 0.12	1.16 ± 0.12	0.994 (active)
Clc1ccc(Cn2c(CN3CCCC3)nc3ccccc32)cc1 [Prestw-227]	0.369 ± 0.076	1.12 ± 0.1	1.06 ± 0.14	0.682 ± 0.038	1.07 ± 0.1	1.37 ± 0.18	0.787 (active)
COc1ccc2cc(CCC(C)=O)ccc2c1	1.23 ± 0.19	1.19 ± 0.56	1.06 ± 0.11	0.931 ± 0.03	1.18 ± 0.45	1.2 ± 0.098	0.95 (active)
CCC[C@@H]1C[C@@H](C(=O)N[C@@H]([C@H]2O[C@H](SC)[C@H](OP(=O)(O)O)[C@@H](O)[C@H]2O)[C@H](C)Cl)N(C)C1	0.953 ± 0.08	0.954 ± 0.059	0.952 ± 0.043	0.972 ± 0.073	1.01 ± 0.09	1.15 ± 0.092	1 (active)
O=C(CSC1CCCCC1)Nc1cc(C(F)(F)F)ccc1Cl	0.516 ± 0.045	1.38 ± 0.11	1.39 ± 0.063	1.45 ± 0.14	2.2 ± 0.16	1.47 ± 0.43	1.01 (active)
CC(C)NCC(O)c1ccc(NS(C)(=O)=O)cc1.Cl (stereo unspecified)	0.99 ± 0.098	1.02 ± 0.057	1 ± 0.043	1.01 ± 0.056	0.978 ± 0.082	0.99 ± 0.09	1 (active)
NC(=O)c1cccnc1	0.89 ± 0.16	0.878 ± 0.33	1.03 ± 0.13	0.912 ± 0.034	0.984 ± 0.22	0.934 ± 0.14	1 (active)
CCN(CC)c1ccc(C2Nc3ccccc3-c3nnc(SC)nc3O2)c(OC)c1 (stereo unspecified)	0.889 ± 0.07	0.986 ± 0.066	0.985 ± 0.059	0.954 ± 0.024	1.39 ± 0.24	0.87 ± 0.076	1.01 (active)
